Compound activity deposited in PubChem by National Center for Advancing Translational Sciences (NCATS).
Sampled rows, rich in hits. Any-hit rate of the full collection: about 17%.
DT40 TDP1 CPT = qHTS for Inhibitors of human tyrosyl-DNA phosphodiesterase 1 (TDP1): qHTS in cells in presence of CPT; chicken DT40 Tdp1-/-;hTDP1 cells + 20 nM CPT, ATP luminescence, 48 h; Potency, µM (top dose mostly 46.2 µM), inactives show at the highest dose activity change, negative = growth inhibition, hits mostly inhibitors; 420,000 tested, 12% active; AID 686979, 2013; also: % is scaled to controls: 0 for no effect and ±100 for the full control effect; nearly all actives have a fitted effect of over 55% in size
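Chicken DT40 Tdp1-/- cells complemented with human TDP1, 400 cells/well, exposed to compounds plus 20 nM camptothecin for at least 48 h at 37 C; viability read as ATP content by CellTiter-Glo luminescence.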
DT40 TDP1 no CPT = qHTS for Inhibitors of human tyrosyl-DNA phosphodiesterase 1 (TDP1): qHTS in cells in absence of CPT | DT40 Tdp1-/- hTDP1 cells, no CPT, ATP luminescence, 48 h | 420,000 tested, 15% active | Potency, µM (highest dose often 46.2 µM), without a hit: at the highest dose activity change, negative = growth inhibition, usual class: inhibitors; also: % is scaled to controls: 0 for no effect and ±100 for the full control effect; nearly all actives have a fitted effect of over 55% in size
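Camptothecin absent (DMSO only). Human TDP1-complemented DT40 knockout cells, 400 cells/well, 37 °C for minimum 48 hr; ATP measured via CellTiter-Glo, 30 min dark incubation, luminescence.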
HT1080 IDH1KD tx = qHTS for induction of synthetic lethality in tumor cells producing 2HG: qHTS for the HT-1080-IDH1KD cell line; HT-1080 IDH1 knockdown viability, ATP luminescence, 48 h; Potency, µM (titrated, usually from 46.1 µM), for inactives: at the highest dose activity, negative = toxicity, hits mostly cytotoxic; 360,000 tested, 2% active; AID 686971, 2013;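 also: 0% = DMSO wells and -100% = cell-free medium wells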
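% activity derives from luminescence (CellTiter-Glo), normalised to DMSO and no-cell wells. HT-1080-IDH1KD cells, 750/well, had 48 h compound exposure at 37 °C.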
TGFb inhibitor = qHTS for Inhibitors of TGF-b. Potency, µM (doses to about 46.1 µM), for inactives: top-dose activity, negative = inhibition, usual class: inhibitors. HepG2 CAGA-GFP TGF-b/SMAD3 reporter, GFP fluorescence, 18 h; TGF-beta stimulated, 500 pg/mL final. 410,000 tested, 1.2% active; also: % is scaled to controls: 0 for no effect and ±100 for the full control effect; nearly all actives have a fitted effect of over 65% in size
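TGF-beta reporter screen: HEPG2 CAGA-GFP, 1% FBS, 500 pg/mL TGF-beta final, 18 h; per-cell GFP summed per well; curves fitted and categorized by class.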
HT1080NT lethal = qHTS for induction of synthetic lethality in tumor cells producing 2HG: qHTS for the HT-1080-NT fibrosarcoma cell line. HT-1080-NT fibrosarcoma viability, CellTiter-Glo ATP luminescence, 48 h. Potency, µM (top dose mostly 46.1 µM), for inactives: top-dose activity, negative = less viability, hits mostly cytotoxic. 360,000 tested, 1.6% active. AID 686970, 2013;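 also: NT is the 2HG producing partner of a matched IDH1 knockdown line; 0% = DMSO-treated cells and -100% = media-only wells without cells; nearly all actives have a fitted effect of over 55% in size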
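Toxicity toward the 2HG-producing NT line was scored as %Activity, normalised to DMSO and no-cell wells, from CellTiter-Glo luminescence after 48 hours' treatment.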
HepG2 tox = qHTS for Inhibitors of TGF-b: Cytotox Counterscreen; HepG2 CAGA-GFP viability, ATP luminescence, 18 h; Potency, µM (series often up to 46.1 µM), inactives show at the highest dose activity change, negative = cytotoxicity, hits mostly cytotoxic; 410,000 tested, 0.76% active; AID 588856, 2011
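HepG2 CAGA-GFP cells (1000/well, DMEM with 1% FBS) received compound, then TGF-beta at 500 pg/mL final, and were incubated 18 hours at 37 degrees C. Viability was read by CellTiter-Glo luminescence. Media-only wells were set as complete cell-killing and DMSO as no toxicity.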
* hit, by the source's call; ? = inconclusive; . = not tested or not shown; [ ] = remark or other dose. Calls follow the shape of the dose curve; as a rule, active = well fitted curve in the direction sought with a large enough effect; inconclusive = small, poorly fitted or top-dose-only effect, or another doubt; inactive = no such curve, though single readings can be large; an effect the other way counts as inactive or inconclusive. Potency is read from the fitted curve at half-maximal effect.

SMILES | DT40 TDP1 CPT | DT40 TDP1 no CPT | HT1080 IDH1KD tx | TGFb inhibitor | HT1080NT lethal | HepG2 tox
CCN1C(C(=O)c2ccccc2)=C(OC(=O)c2ccc(Cl)cc2)c2ccccc2S1(=O)=O | ? | 23µM* | . | 11µM* | . | -57%
CC(C)NC(=O)C1CCC(Cn2c(=O)c3sccc3n(CC(=O)N3CCCC3)c2=O)CC1 (stereo not drawn) | -2% | 5% | . | -24% | . | 13%
COc1ccc(NC(=O)CCn2nc(C)cc2C)cc1 | 9% | 1% | 6%[9.24 µM] | 10% | 14% | 6%
CC(NC(=O)c1cccc(Nc2nc3ccccc3n3nnnc23)c1)c1ccccc1 (stereo not drawn) | 9.2µM* | 7.3µM* | . | ? | . | 6%
NC(=O)CC(NC(=O)Cc1ccc(Br)cc1)c1ccc(NCc2ccc(F)c(F)c2)c([N+](=O)[O-])c1 (stereo not drawn) | 16µM* | ? | ? | ? | ? | -52%
COc1ccc(CCNC(=O)c2cccc3ccccc23)cc1OC | 7% | 8% | -1% | -30% | 2% | -46%
Cc1ccc2nc(C3CCCCC3)c(Cc3ccccc3)n2c1 | 15µM* | 16µM* | ? | ? | ? | -63%
Cc1cccc[n+]1CC(=O)c1ccc([N+](=O)[O-])cc1 | 21µM* | 16µM* | 17% | ? | 26% | -25%
CCOC(=O)c1noc2ncnc(Nc3ccc(F)cc3F)c12 | -14% | -11% | . | 9% | . | -21%
Cc1ccc(C)c(NS(=O)(=O)c2ccc3c(c2)Cc2cc(S(=O)(=O)Nc4cc(C)ccc4C)ccc2-3)c1 | 21µM* | 13µM* | -12% | -13% | -23% | -33%
O=c1c(NCCc2ccccc2)c(-c2ccccc2)c1=O | 1% | -30% | 17% | -17% | 20% | -9%
CC1=C(C(=O)OCc2ccc3c(c2)OCO3)C(c2ccc(F)cc2)NC(=O)N1 (stereo not drawn) | 4.1µM* | 4.1µM* | 5µM* | -28% | 4.5µM* | -22%
COc1ccc(CN2CCOc3c(cc(-c4ccc(OC)nn4)cc3OC)C2)c(O)c1 | -9% | -12% | . | . | . | .
CC1(C(=O)Nc2cccc(OC(F)(F)F)c2)Cc2c(-c3cccc(C(F)(F)F)c3)ccnc2O1 (stereo not drawn) | ? | ? | ? | ? | ? | -23%
Cc1ccc(CNC(=O)CSC2=Nc3ccccc3N=C(c3ccc(F)cc3)C2)cc1 | -11% | 6% | . | ? | . | 4%
Clc1ccc(CCNc2ncnc3nc[nH]c23)cc1 | 12µM* | 7.3µM* | -19% | 0% | -10% | -18%
Cc1cccc(NC(=O)C2CCCN(c3ncnc4c3nc3n4CCCCC3)C2)n1 (stereo not drawn) | 10µM* | 7.3µM* | -10% | -13% | -5% | -23%
O=C(Nc1cccc(Cl)c1)OCCOCCOC(=O)Nc1cccc(Cl)c1 | ? | 16µM* | ? | -1% | ? | -3%
COc1cccc(NC(=O)Nc2nc(SC)ns2)c1 | 9.2µM* | ? | ? | ? | ? | -42%
Cc1ccc(Cl)cc1N(C)C(=O)c1sc2nc3n(c(=O)c2c1C)CCCC3 | ? | 16µM* | . | 3% | . | -17%
Cc1noc(C)c1C(=O)OC(C)C(=O)c1ccc(C(C)(C)C)cc1 (stereo not drawn) | -14% | -26% | 14% | 4% | 12% | 4%
Cc1cc(NC(=O)CCCSc2nc(-c3ccco3)cc(C(F)(F)F)n2)no1 | 0% | -27% | 2% | -10% | 13% | -6%
COc1ccc2c(c1)c(C(=O)N1CCN(C)CC1)c(C)n2-c1ccccc1 | -15% | -10% | 6% | 7% | -2% | -1%
COc1ccc(C(CNC(=O)c2cccc(NS(=O)(=O)c3ccccc3)c2)N(C)C)cc1 (stereo not drawn) | -26% | -17% | 10% | -8% | 0% | -24%
CCCCOc1ccc(C(=O)N(Cc2ccc(N(C)C)cc2)Cc2ccco2)cc1 | ? | 13µM* | . | . | . | -23%
SMILES | DT40 TDP1 CPT | DT40 TDP1 no CPT | HT1080 IDH1KD tx | TGFb inhibitor | HT1080NT lethal | HepG2 tox
Cc1ccc(C=Nc2ccccc2C(N)=O)cc1 | 2.8µM* | 3.2µM* | 5.6µM* | 3% | 7.1µM* | -14%
Cc1ccccc1NC(=O)COC(=O)c1cccc(S(=O)(=O)N2CCCCC2)c1 | -1% | 4% | -6% | -7% | -1% | -17%
COc1ccc(CCNC(=O)c2cc(-c3ccc(C)c(C)c3)nc3ccccc23)cc1OC | 10µM* | -81% | . | -23% | . | -36%
Nc1[nH]c(C(=O)c2ccccc2)c(-c2ccncc2)c1C(=O)NCCc1c[nH]c2ccccc12 | ? | ? | 0% | . | 0% | .
O=C(Nc1ccncc1)c1cnn2c1NC(=C1CC1)C=C2C(F)F | 10µM* | 11µM* | . | 1% | . | 2%
CC(=O)c1cc(Cl)ccc1OCC(=O)NC1CCCC1 | ? | ? | -9% | 3% | 0% | -6%
O=C(/C(=C/O)N=Nc1cccc(C(F)(F)F)c1)c1ccccc1 | ? | ? | -23% | ? | ? | -6%
COc1ccc(NC(=O)CN2C(=O)/C(=C3\SC(=S)N(CCC(=O)O)C3=O)c3ccccc32)cc1 | -2% | 8% | -8% | -4% | ? | -1%
CCOCc1cc(CN2CCCC(CNC(=O)c3ccco3)C2)ccc1OC (stereo not drawn) | -10% | 1% | 7% | 2% | -2% | 11%
COc1ccccc1C(=O)NCC1(c2ccccc2)CCCC1 | 16µM* | ? | -4% | ? | 15% | -19%
CC1CCCN(S(=O)(=O)c2ccc(NC(=O)C3CCN(C(=O)c4ccco4)CC3)cc2)C1 (stereo not drawn) | 21µM* | 13µM* | -17% | 14% | -7% | -8%
CC(=O)c1cccc(NC(=O)CN2C(=O)c3ccccc3Sc3ncccc32)c1 | 16µM* | 8.2µM* | . | -12% | . | -9%
O=C(Nc1ccc(F)cc1)C1C2CCC3C(CCC21)C3(Cl)Cl (stereo not drawn) | ? | 18µM* | 1% | 27% | -3% | 11%
Cc1ccc(C(=O)N2CCN3C(=O)c4ccccc4C23c2ccc(Cl)cc2)cc1 (stereo not drawn) | 8.2µM* | 10µM* | ? | -15% | ? | -37%
O=C(COC(=O)C1=NN(c2ccccc2)C(=O)CC1)Nc1nc(-c2ccc(F)cc2)cs1 | ? | -18% | -17% | 1% | -6% | -23%
